Measurements: PubChem BioAssay AID1688 (National Center for Advancing Translational Sciences (NCATS), 2009)
Out of some 220,000 compounds screened, about 2,400 (1.1%) were called active. Entries that show only a call come without a potency. About 7% were inconclusive and are not listed. The sample holds actives, similar compounds and a random draw of the others, so the mix is not that of the screen. Calls come from the whole dose curve; as a rule, active = well fitted inhibition curve with a large enough effect; inconclusive = small, poorly fitted or top-dose-only effect, or effect the other way; inactive = no such curve, though single readings can be large or run the other way.

Test: qHTS Multiplex Assay to Identify Dual Action Probes in a Cell Model of Huntington: Aggregate Formation (GFP); note: nearly all actives have a fitted effect of over 60% in size
Details: PC12 HttQ103-GFP aggregates, Acumen cytometry, 40 h; series mostly up to 9.22 µM
Text: NIH Chemical Genomics Center [NCGC]
NIH Molecular Libraries Probe Production centers Network [MLPCN]
Assay Submitter (PI): Wei Zheng
Huntington's disease is a neurodegenerative disorder caused by a trinucleotide repeat expansion in Exon 1 of the Huntingtin gene. The CAG trinucleotide encodes glutamine and polyglutamine expansions cause cell death in selective areas of the brain. Huntington polyglutamine repeats have the tendency to form aggregates which are observable in later stages of the disease. The exact nature of the aggregates, whether toxic, protective, or insignificant, is unclear.
A stable PC12 cell line containing a gene fusion of Exon 1 of the Huntingtin gene linked to GFP under the control of the inducible ecdysone promoter were used as the cell-based model of Huntington Disease for high throughput screening. Exon 1 of the Huntingtin gene contained an expansion of 103 polyglutamines (Q103) which, when expressed, caused cell death and distinct, bright GFP aggregates. The amount of cell death and the size and intensity of GFP aggregates increased over time and induction level. The cell death were quantified with a measurement of ATP content in the cells. A maximal 40-50% of cell death was observed when the Huntington gene was induced in this cell line.
We optimized this assay in a homogeneous 1536 well format. A quantitative high throughput screen (qHTS) was conducted on the PC12 cells which were induced to express the toxic fusion construct. Small molecules which reduced aggregate formation were identified bu using a laser scanning cytometer calibrated to detect the aggregates in cell lysates.
PC12 cells stably containing a construct with an ecdysone inducible promoter expressing GFP fused to the exon 1 of HTTQ103 (Huntington protein which containing a 103 ployglutamine expansion) were used.
NCGC Assay Protocol Summary:
Sequence, Parameter, Description
1, Reagent, 5 uL 1500 cells/well 1536 TC treated White clear bottom plate
2, Compound, 23 nL Tebufenozide inducer (100 nM final) to all columns
3, Compound, 23 nL 40 uM to 0.5 nM Libraries
5, Reagent, 5 ul ATPLite cell death assay reagent
6, Detector, Aggregate quantitation by Acumen Explorer
Media consisted of phenol red free DMEM + 5% equine serum (Hyclone # SH30072.03 ), 5% supplemented Bovine Calf Serum (Hyclone # SH30074.03 ), 1x pen/strep, no G418
Acumen Explorer was used to quantitate GFP aggregates using the following criteria: […] laser excitation, 500-530 nm emission, the PMT was set at a voltage of 450 volts, and objects ranging in size of […] in size having a signal of 6 STDEV above background were collected.
Control columns: 1 = DMSO, 2= 2 uM teb dilns (1:1), 4 = 100 nM Teb inducer. Sample columns received 100 nM Teb.
Potency is the fitted concentration of half-maximal effect.

| SMILES | Potency |
| --- | --- |
| COCCN1C2=C(COC(C)(C)C2)C(=S)NC1c1ccccc1 (stereo unspecified) | inactive |
| COc1ccc2[nH]c(=S)cc(C)c2c1 | inactive |
| CCOC(=O)c1cnc(COc2ccccc2Cl)[nH]c1=O | inactive |
| CCOC(=O)C(NC(C)=O)C(=O)Nc1ccc(OC)cc1 (stereo unspecified) | inactive |
| O=P(O)(CN1CCCCCC1)C1Cc2ccccc2C1 | inactive |
| CSc1nc(C)cc(SC(C(C)=O)C(=O)Nc2ccccc2)n1 (stereo unspecified) | inactive |
| Cc1nc(SCC(=O)N2CC(=O)Nc3ccccc32)c2c(C)c(C)sc2n1 | inactive |
| COc1cccc(NC(=O)c2ccc(S(=O)(=O)N(C)C)cc2)c1 | inactive |
| Fc1ccccc1/C=N/n1c(-c2cccnc2)n[nH]c1=S | inactive |
| Cc1nnc(SCC(=O)N2CCc3ccccc3C2)s1 | inactive |
| CCOC(=O)c1cc(NC(=O)c2cccnc2)cc(C(=O)OCC)c1 | inactive |
| Clc1ccc2nc(-c3ccccc3)nc(C(Cl)Cl)c2c1 | 1.41 µM (active) |
| Cc1[nH]c2ccccc2c1C(=O)COC(=O)C(C)C | inactive |
| Brc1ccc(-c2nn[nH]n2)cc1 | inactive |
| O=C(Nc1ccncc1)c1c(F)cccc1F | 12.6 µM (active) |
| Nc1nnc(SCC(=O)NC2CCCc3ccccc32)s1 (stereo unspecified) | inactive |
| Cc1cc(C(=O)CSc2nc(N)cc(=O)[nH]2)c(C)n1Cc1ccco1 | inactive |
| CC(C)(C)C(=O)NNC(=O)c1ccc(Oc2cc(Cl)cc(Cl)c2)o1 | inactive |
| O=C(Nc1nnc(-c2ccco2)o1)c1ccc(S(=O)(=O)N2CCOCC2)cc1 | inactive |
| O=C(Nc1ccc(N2CCN(C(=O)c3ccccc3)CC2)c(Cl)c1)c1cccnc1 | 22.4 µM (active) |
| CN1CCN(c2nc(Nc3ccc(O)cc3)nc3ccccc23)CC1 | inactive |
| Oc1ccc(Br)cc1C=Nc1ccc2[nH]ncc2c1 | inactive |

| SMILES | Potency |
| --- | --- |
| COC(=O)CNc1nc(Cl)nc(N2CCC(C)CC2)n1 | inactive |
| CCC(C)N1C(=O)S/C(=C/c2ccc(Sc3nc4ccccc4[nH]3)o2)C1=O (stereo unspecified) | 10 µM (active) |
| OCC(CO)NC1C[C@](O)(CO)[C@@H](O)[C@H](O)[C@H]1O (stereo partly specified) | inactive |
| COc1cc(NC(=O)c2ccccc2NS(=O)(=O)c2ccc(Cl)s2)cc(OC)c1 | 3.98 µM (active) |
| Clc1ncn(CCOc2ccccc2)c1Cl | inactive |
| Nn1c(SCc2ccccc2)nnc1C1CCCCC1 | inactive |
| Cc1nc(CNS(=O)(=O)c2cccnc2)cs1 | inactive |
| CCc1cc2c(NC3CCCC3)ncnc2s1 | inactive |
| CCN(CC(=O)Nc1ccc(S(=O)(=O)N2CCCC2)cc1)CC(=O)Nc1cccc(OC)c1 | inactive |
| CCOC(=O)c1sc(NC(=O)CSc2ncccn2)c(C#N)c1C | inactive |
| Brc1ccc(C2=CC(c3ccco3)n3ncnc3N2)cc1 (stereo unspecified) | inactive |
| COC(=O)c1ccccc1Sc1c(/C=N/OCc2ccc(Cl)cc2)c(C(F)(F)F)nn1C | inactive |
| CN(c1ccc(OCC(=O)NC2=NCCS2)cc1)S(=O)(=O)c1ccc(F)cc1 | inactive |
| N#Cc1c(NC(=O)c2ccc(N3CCOCC3)c([N+](=O)[O-])c2)sc2c1CCCC2 | 5.62 µM (active) |
| Cc1c(Cl)c([N+](=O)[O-])nn1CCCC(=O)Nc1cc(Cl)ccc1Cl | inactive |
| CCOC(=O)N1CCN(C(=O)C2CCN(c3ncnc4c3sc3cccc(F)c34)CC2)CC1 | 10 µM (active) |
| CCOc1ccc(NC(=O)CCC(=O)N/N=C/c2ccc([N+](=O)[O-])s2)cc1 | inactive |
| c1ccc(Cc2cc[n+](Cc3ccccc3)cc2)cc1 | inactive |
| Cn1cc(S(=O)(=O)NC(c2ccccc2)c2ccccc2)c(=O)n(C)c1=O | inactive |
| O=C(Nc1cn(-c2ccccc2)nc1-c1ccccc1)c1ccccc1 | inactive |
| Brc1ccc2c(c1)[C@H]1OCC[C@H]1[C@@H](c1cccs1)N2 | inactive |
| CC(=O)Nc1ccc(/C=C/C(=O)c2ccccc2)cc1 | inactive |

| SMILES | Potency |
| --- | --- |
| Cc1ccc(CSc2nnc(-c3cnccn3)n2C)cc1 | inactive |
| CC1=CC(C)(C)NC(=S)N1NC(=O)c1ccccc1Cl | inactive |
| CCOC(=O)C1=C(c2ccc(OC)cc2)C(=O)c2ccccc2C1=O | 11.2 µM (active) |
| O=C(O)c1ccc(/C=N/Nc2nc(N3CCCCC3)nc(N3CCCCC3)n2)cc1 | inactive |
| COC(=O)/C=C(\Oc1ccccc1)C1(O)CCCCC1 | inactive |
| O=C(/C=C/Nc1ccc(S(=O)(=O)Nc2cnc3ccccc3n2)cc1)c1cccnc1 | inactive |
| O=C(CCCO)N/N=C/c1cc(Br)ccc1O | 7.94 µM (active) |
| COC(=O)c1sccc1NC(=O)CC1C(=O)NCCN1C(=O)Nc1ccc(F)cc1F (stereo unspecified) | inactive |
| C/C(=N\NC(=O)Cc1ccc(F)cc1)c1ccc(F)cc1 | inactive |
| c1ccc(-c2nnc(N3CCOCC3)c3ccccc23)cc1 | inactive |
| C/C(Cc1ccccc1)=N\NC(=O)CNC(=O)c1ccc2c(c1)OCCO2 | inactive |
| CCOC(=O)CSc1nnc(NC(=O)c2cccc(S(=O)(=O)N3CCCC3)c2)s1 | 1 µM (active) |
| c1ccc(Nc2nc(N3CCOCC3)c3ccccc3n2)cc1 | 12.6 µM (active) |
| Cn1nc(C(F)(F)F)c(C(=O)Nc2cccc(C(F)(F)F)c2)c1SCc1ccc(Cl)cc1 | 12.6 µM (active) |
| O=S(=O)(c1ccc(F)cc1)N1CC=C(c2ccccc2)CC1 | inactive |
| O=C(CC(=O)Nc1ccc(Cl)c(Cl)c1)N/N=C/c1ccc(O)cc1 | inactive |
| CCOC(=O)c1c(NC(=O)c2ccc(N3CCOCC3)c([N+](=O)[O-])c2)sc(C)c1C | inactive |
| CCC(=O)/C=C1\Sc2ccccc2N1CC | inactive |
| CCN1/C(=C/C(=S)Nc2ccccc2)Sc2ccccc21 | inactive |
| Cc1ccc(C(=O)Nc2nnc(-c3cccs3)s2)cc1C | inactive |
| CC(NC(=S)NNS(=O)(=O)c1ccc(C(C)(C)C)cc1)c1ccccc1 (stereo unspecified) | inactive |
| CN(c1ccccc1)S(=O)(=O)c1cc(C(=O)Nc2nc3ccccc3[nH]2)ccc1Cl | 11.2 µM (active) |

| SMILES | Potency |
| --- | --- |
| O=C(N/N=C/c1ccc2c(c1)OCO2)c1ccc(Cn2cc([N+](=O)[O-])cn2)o1 | inactive |
| O=C(Nc1cc(Cl)cc(Cl)c1)C(NCCCO)c1ccccc1 (stereo unspecified) | inactive |
| c1coc(CNc2ncnc3ccccc23)c1 | 7.94 µM (active) |
| CCN(CC)S(=O)(=O)c1ccc(Cl)c(NC(=O)c2ccncc2)c1 | inactive |
| O=C(Cc1ccc(Cl)c(Cl)c1)Nc1ccc(SC(F)F)cc1 | 12.6 µM (active) |
| COc1ccc(-c2cc(C(F)(F)F)nc(S(C)(=O)=O)n2)cc1OC | 10 µM (active) |
| COCCNC(=O)c1ccccc1-c1nc(-c2ccccc2Cl)no1 | inactive |
| O=C(Nc1ccccc1C(F)(F)F)N1CCCC1c1cccnc1 (stereo unspecified) | inactive |
| CN(C)c1ccc(/C=N/N(Cc2ccccc2)c2ccccc2)cc1 | inactive |
| Cc1nc2ccc(C(=O)O)cc2[nH]1 | inactive |
| FC(F)(F)c1cccc(NC(=S)Nc2cccc(Cl)c2)c1 | inactive |
| O=C(O)c1cccnc1Sc1ncnc2sc3c(c12)CCC3 | inactive |
| CCOC(=O)N1CCN(C(=O)c2ccc(S(=O)(=O)c3ccc(C)cc3)c(NC(C)=O)c2)CC1 | inactive |
| Cc1ccc(Cn2c(SCC(=O)N/N=C/c3ccccc3OCC(=O)O)nc3ccccc32)cc1 | inactive |
| O=C1CCCC(O)=C1N=Nc1ccc(S(=O)(=O)N2CCOCC2)cc1 | inactive |
| CC(C)n1cnc2c(Nc3cccc(Cl)c3)nc(N(CCO)CCCO)nc21 | inactive |
| CCOC(=O)CSc1nc(C)c(Oc2ccc(Cl)cc2Cl)c(=O)[nH]1 | inactive |
| CSc1nc(-c2ccccc2)nc(C(Cl)Cl)n1 | 11.2 µM (active) |
| COC(=O)C1=C(C)N(C)C(=S)NC1c1ccccc1 (stereo unspecified) | 3.16 µM (active) |
| Clc1ccc(CSc2nnc3c(n2)[nH]c2ccccc23)cc1 | inactive |
| COc1ccc(N(Cc2ccccc2)S(=O)(=O)c2cccc(C(=O)O)c2)cc1 | inactive |
| C/C(=N\OCC(=O)O)c1ccc(Cl)cc1 | inactive |

| SMILES | Potency |
| --- | --- |
| c1ccc2sc(NN=C3CCCC3)nc2c1 | inactive |
| CC(C)=NN1C(=O)c2ccccc2NC1(C)C | inactive |
| Cn1c(=O)n(C)c(=O)n(CC(=O)N2CCCCC2)c1=O | 3.55 µM (active) |
| CC(CNS(=O)(=O)c1ccc(Br)cc1)CN(C)C (stereo unspecified) | inactive |
| COc1ccccc1Oc1ccc(S(=O)(=O)Nc2cccnc2)cc1 | 11.2 µM (active) |
| CCc1ccc(NC(=O)N2CCN(c3ccccc3)CC2)cc1 | inactive |
| Cc1ccc(S(=O)(=O)N2CCN(C(=O)COC(=O)c3c(C)noc3C)CC2)c(C)c1 | inactive |
| CCCCSc1nc2ccccc2[nH]1 | inactive |
| COc1ccc(-c2nnc(SCC(=O)c3cccs3)o2)c(OC)c1 | inactive |
| CCCCN(CCCC)CC(O)Cn1c2ccccc2c(=O)c2ccccc21 (stereo unspecified) | inactive |
| O=C(Nc1nnc(COc2ccccc2)s1)Nc1ccccc1F | inactive |
| CCOc1cccc(NC(=O)CC#N)c1 | 1.78 µM (active) |
| CCOC(=O)c1ccc(N=C2SC(C(=O)NC)CC(=O)N2CCc2ccccc2)cc1 (stereo unspecified) | inactive |
| CCCCNc1nc2c(c(=O)n(C)c(=O)n2C)n1Cc1cccc(OC)c1 | 7.08 µM (active) |
| Cc1cc(=O)[nH]c(S)c1C#N | inactive |
| CSC1=NC2(C)CCCCC2C12C=CC(=O)C=C2 (stereo unspecified) | inactive |
| COc1cccc(OC)c1C(=O)Nc1ccc(Cc2ccncc2)cc1 | inactive |
| CN(Cc1nc(-c2cnccn2)no1)Cc1n[nH]c2c1CCCCC2 | inactive |
